# High-throughput results: PubChem BioAssay, National Center for Advancing Translational Sciences (NCATS)
# SW480 rerep: A quantitative high throughput screen for small molecules that induce DNA re-replication in SW480 colon adenocarcinoma cells; SW480 DNA re-replication, Hoechst DNA content imaging, 48 h; Potency, µM (titrated, usually from 46.1 µM), without a hit: at the highest dose re-replication activation, usual class: activators; actives 1.8% (n = 340,000); AID 624297, 2012; note: % of control where 0% means no effect; nearly all actives have a fitted effect of over 55% in size
#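 Treated cells incubate 48 hr (37 C, 5% CO2), are stained 40 min with Hoechst, and nuclear fluorescence is enumerated; a rise in nuclei with high DNA signal marks re-replication.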
# HT1080 IDH1KD tx: qHTS for induction of synthetic lethality in tumor cells producing 2HG: qHTS for the HT-1080-IDH1KD cell line; HT-1080 IDH1 knockdown viability, ATP luminescence, 48 h; Potency, µM (highest dose often 46.1 µM), for inactives: top-dose activity, negative = toxicity, usual class: cytotoxic; actives 2% (n = 360,000); AID 686971, 2013;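 note: 0% = DMSO wells and -100% = cell-free medium wells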
#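 In this qHTS, HT-1080 cells depleted of IDH1 are exposed for 48 h at 37 °C to compound titrations. Toxicity is scored from CellTiter-Glo luminescence, with DMSO as full viability and medium alone as none.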
# KB-V1 cytotox: qHTS assay for MDR1-selective chemotherapeutics: Primary screen using the drug-selected MDR subline cells KB-V1; Potency, µM (series often up to 46.1 µM), actives largely listed as cytotoxic; KB-V1 MDR cells viability, CellTiter-Glo, 72 h; AID 1347076, 2019; actives 3.4% (n = 400,000); note: % is set by controls: 0 for no effect and ±100 for the full control effect; nearly all actives have a fitted effect of over 60% in size
#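 KB-V1, DMEM (no phenol red) + 10% FBS; cpd pin-transferred, titration series; 72 h, 37 degrees C; CellTiter-Glo, luminescence. Data normalized, curve-fit.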
# MCF10A rereplic: A quantitative high throughput screen for small molecules that induce DNA re-replication in MCF 10a normal breast cells | Potency, µM (highest dose often 46.1 µM), for inactives: at the highest dose activity, positive = re-replication, hits mostly activators | AID 624296, 2012 | MCF 10A DNA re-replication, Hoechst nuclear intensity, 48 h | actives 2.9% (n = 350,000); note: % of control where 0% means no effect; nearly all actives have a fitted effect of over 50% in size
# KB-3-1 cytotox: qHTS assay for MDR1-selective chemotherapeutics: Primary screen using the parental adenocarcinoma cell KB-3-1; KB-3-1 viability, CellTiter-Glo ATP luminescence, 72 h; Potency, µM (doses to about 46.1 µM), hits mostly cytotoxic; actives 1.4% (n = 400,000); note: % is set by controls: 0 for no effect and ±100 for the full control effect; nearly all actives have a fitted effect of over 60% in size
#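 Viability of parental KB-3-1 cells, measured by CellTiter-Glo luminescence, followed a 72 h incubation at 37 °C with pinned compounds in phenol-red-free DMEM containing 10% FBS.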
# HT1080NT lethal: qHTS for induction of synthetic lethality in tumor cells producing 2HG: qHTS for the HT-1080-NT fibrosarcoma cell line; HT-1080-NT fibrosarcoma viability, CellTiter-Glo ATP luminescence, 48 h; Potency, µM (series often up to 46.1 µM), inactives show at the top dose activity, negative = less viability, most hits filed as cytotoxic; actives 1.6% (n = 360,000);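 note: NT is the 2HG producing partner of a matched IDH1 knockdown line; 0% = DMSO-treated cells and -100% = media-only wells without cells; nearly all actives have a fitted effect of over 55% in size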
#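 Luminescent CellTiter-Glo readout after 48 hours of compound exposure at 37 degrees C defined viability of HT-1080-NT cells. Activity was normalized to DMSO wells and cell-free media wells; concentration-response curves were fitted and assigned curve classes.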
# * marks the source's active call; other numbers are inactive results; i = inactive; ? = inconclusive; nt = not tested or not shown. Hits are enriched below; roughly 8% of the tested compounds scored in any of these assays. Calls come from the whole dose curve; as a rule, active = well fitted curve in the direction sought with a large enough effect; inconclusive = small, poorly fitted or top-dose-only effect, or another doubt; inactive = no such curve, though single readings can be large; an effect the other way counts as inactive or inconclusive. Potency is the fitted concentration of half-maximal effect.
SMILES,SW480 rerep,HT1080 IDH1KD tx,KB-V1 cytotox,MCF10A rereplic,KB-3-1 cytotox,HT1080NT lethal
COc1ccc(CNC(=O)c2ccc(NC(=O)N3CCSc4ccccc43)cc2)cc1,nt,nt,i,nt,i,nt
O=S(=O)(/C(=C/c1ccc(C(F)(F)F)cc1)c1nc2ccccc2[nH]1)c1ccccc1,?,4.6µM*,i,?,5.2µM*,2.6µM*
COc1ccc(C)cc1NC(=O)C1CCN(S(=O)(=O)c2cc(Br)cc3c2N(C(C)=O)CC3)CC1,nt,nt,i,nt,i,nt
COC(=O)CCSc1cc(NCCOC(C)=O)c([N+](=O)[O-])c2nonc12,-7%,?,i,?,i,21µM*
O=C(NCCC1=CCCCC1)c1cccc(S(=O)(=O)N2CCCCC2)c1,?,1%,?,?,i,7%
NS(=O)(=O)c1ccc(NC(=O)/C=C/c2ccc3c(c2)OCO3)cc1,6.5µM*,0.73µM*,i,18µM*,2.3µM*,7.3µM*
COc1ccc(NC(=O)c2cc3c(=O)n(Cc4cccs4)ccc3nc2C)cc1,nt,nt,i,nt,i,nt
CCN(CC)CCNC(=O)C12CC3CC(CC(C3)C1)C2,-9%,6%,i,2%,i,2%
CCn1cc([N+](=O)[O-])c(C(=O)N2N=C(c3ccc(OC)cc3OC)CC2c2ccccc2O)n1 (stereo not drawn),?,-4%,?,24%,i,-8%
O=C1C[C@H]2C=CCc3cccc(c32)CN1Cc1ccc(Cl)cc1,nt,nt,18µM*,nt,i,nt
Cc1nn(Cc2ccccc2)c(C)c1NC(=O)c1cc(-c2cccs2)on1,2%,?,4.1µM*,?,i,-2%
CCCCn1c(SCC(=O)Nc2nnc(C)s2)nc2c1c(=O)n(C)c(=O)n2C,-3%,-7%,i,-1%,i,4%
CCCCNc1c2c3c(cccc3n(C)c1=O)C(=O)c1ccccc1-2,5.8µM*,?,?,?,?,?
N/C(CN1CCCCC1)=N\S(=O)(=O)c1cc(Cl)cc(Cl)c1,-8%,-8%,?,0%,i,-4%
CSc1ccc(/C=C/c2cc(=O)c3ccccc3[nH]2)cc1,13%,-14%,3.7µM*,?,i,-9%
CN1/C(=C\C(=O)c2cccs2)C(C)(C)c2ccccc21,?,5%,?,4.1µM*,i,4%
Cn1cccc1C1C=C(c2ccc(C(C)(C)C)cc2)Nc2ncnn21 (stereo not drawn),?,-10%,16µM*,?,?,-3%
Cc1cccc(N(CC(=O)NCCSc2ccc(Cl)cc2)S(C)(=O)=O)c1C,nt,nt,i,nt,i,nt
O=C(NC(c1ccc(-c2ccccc2)cc1)c1cnccn1)C1CCN(CCCOc2ccccc2)CC1 (stereo not drawn),nt,9.2µM*,i,nt,?,?
COc1cccc(CNc2nc3cc(-c4cccc(C(F)(F)F)c4)sc3c(=O)n2C)c1OC,nt,1%,i,nt,i,0%
CS(=O)(=O)c1nc(-c2ccc(Br)cc2)cc(-c2ccccc2)c1C#N,3.7µM*,?,i,5.8µM*,?,?
C=C(C)CSc1nc2sc3c(c2c(=O)n1-c1ccccc1)CCC(C)C3 (stereo not drawn),nt,nt,i,nt,i,nt
COc1ccc(S(=O)(=O)N2C3CCC2CC(NC(=O)NC2CCCCC2)C3)cc1 (stereo not drawn),-2%,-7%,16µM*,?,i,7%
CCCCCCCCCCCCCCC[C@H](O)[C@H](N)CO,17%,nt,i,?,i,nt
